Assay results reported in PubChem BioAssay (NCATS).
Several values for one entry are separate records, joined by “and”; a condition that tells them apart may be missing. Equal values may be shown once. Inconclusive results are not listed. Where a call stands in place of a potency, no number is given. Some structures have more than one record in an assay (separate samples or runs), and their calls can disagree. Activity calls are given as the source filed them. Calls follow the shape of the dose curve; as a rule, active = well fitted curve in the direction sought with a large enough effect; inconclusive = small, poorly fitted or top-dose-only effect, or another doubt; inactive = no such curve, though single readings can be large; an effect the other way counts as inactive or inconclusive.

Legend:
[1] = Viability qHTS for spleen associated tyrosine kinase inhibitor (SYKi) drug resistant MV4-11 cells (AID 1963824); conditions: SYKi-resistant MV4-11 viability, CellTiter-Glo, 72 h; series mostly up to 45 µM; also: nearly all actives have a fitted effect of over 35% in size; also: potency is read from the fitted curve at half-maximal effect
Procedure, shortened: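 SYK inhibitor-resistant MV4-11 AML cells, 500 per well, added to predispensed compounds and incubated 72 hr at 37 C, 5% CO2. Viability measured by CellTiter-Glo luminescence after 10 min at room temperature.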

[2] = Cellular viability qHTS for adrenocortical cancer (ACC) cell line SW-13 (AID 1963989); conditions: SW-13 ACC cells viability, CellTiter-Glo, 48 h; activity (max response): stronger effect = lower value; also: nearly all actives have a fitted effect of over 65% in size; also: potency is read from the fitted curve at half-maximal effect;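 as to activity (max response): cells grown in serum-free medium with ITS supplement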
Procedure, shortened: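 Compound titrations (up to 46 uM final, in DMSO) were applied to SW-13 cells for 48 h at 37C/5% CO2. Reading used CellTiter-Glo after 20 min at room temperature; fitted curves yielded IC50 and efficacy.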

[3] = Cellular viability qHTS for adrenocortical cancer (ACC) cell line NCI-H295R (AID 1963990); conditions: CellTiter-Glo ATP luminescence, 48 h; series mostly up to 46.1 µM; also: nearly all actives have a fitted effect of over 60% in size; also: potency is read from the fitted curve at half-maximal effect
Procedure, shortened: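 Readout: CellTiter-Glo luminescence, 20 min RT. Exposure: 48 h, 37C/5% CO2. Cells: NCI-H295R, ITS-DMEM serum-free. Range: up to 46 uM. Analysis: 4PL fit, IC50 plus efficacy.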

[4] = Quantitative highthroughput screen to assess conditional lethalithy of P12 Ichikawa cells grown in Human Plasma-Like Medium with dialyzed fetal bovine serum (HPLM+ds) (AID 1963879); conditions: ATP luminescence, 48 h; Potency: viability; series mostly up to 45.8 µM; also: nearly all actives have a fitted effect of over 35% in size
Procedure, shortened: (§1)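 Each medium arm—HPLM with 10% dialyzed FBS, or RPMI1640 with 5 mM glucose and 10% untreated or dialyzed FBS—was screened against an 11-point, 3-fold compound titration for 48 h at 37 °C, with CellTiter-Glo luminescence as endpoint.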

[5] = Quantitative highthroughput screen to assess conditional lethalithy of SEM cells grown in Human Plasma-Like Medium with dialyzed fetal bovine serum (HPLM+ds) (AID 1963882); conditions: SEM B-ALL cells in HPLM+ds, CellTiter-Glo viability, 48 h; series mostly up to 45.8 µM; also: nearly all actives have a fitted effect of over 35% in size
Procedure, shortened: as §1

[6] = Quantitative highthroughput screen to assess conditional lethalithy of SEM cells grown in RPMI1640 with dialyzed fetal bovine serum (RPMI+ds) (AID 1963884); conditions: SEM B-ALL cells, RPMI+dialyzed FBS, CellTiter-Glo viability, 48 h; series mostly up to 45.8 µM; also: nearly all actives have a fitted effect of over 35% in size
Procedure, shortened: as §1

[7] = Quantitative highthroughput screen to assess conditional lethalithy of P12 Ichikawa cells grown in RPMI1640 with dialyzed fetal bovine serum (RPMI+ds) (AID 1963880); conditions: ATP luminescence, 48 h; Potency: P12-Ichikawa viability; series mostly up to 45.8 µM; also: nearly all actives have a fitted effect of over 35% in size
Procedure, shortened: as §1

[8] = Quantitative highthroughput screen to assess conditional lethalithy of P12 Ichikawa cells grown in RPMI1640 with untreated serum (RPMI+s) (AID 1963881); conditions: ATP luminescence, 48 h; Potency: viability; series mostly up to 45.8 µM; also: nearly all actives have a fitted effect of over 35% in size
Procedure, shortened: as §1

[9] = Quantitative highthroughput screen to assess conditional lethalithy of SEM cells grown in RPMI1640 with unreated serum (RPMI+s) (AID 1963883); conditions: SEM B-ALL cells, CellTiter-Glo viability, 48 h; series mostly up to 45.8 µM; also: nearly all actives have a fitted effect of over 35% in size
Procedure, shortened: as §1

O=[N+]([O-])c1cc([As](=O)(O)O)ccc1O
Potency [1]: inactive
activity (max response) [2]: 2.65% (inactive)

COP(=S)(OC)Oc1ccc(S(=O)(=O)N(C)C)cc1
Potency [1]: inactive
activity (max response) [2]: -2.83% (inactive)

CC[n+]1c(-c2ccccc2)c2cc(N)ccc2c2ccc(N)cc21
Potency [1]: 4.22 µM (active)
Potency [2]: 5.17 µM (active)
Potency [3]: 14.6 µM (active)

CCN1CCCC1CNC(=O)C(O)(c1ccccc1)c1ccccc1 (stereo not drawn)
Potency [1]: inactive
activity (max response) [2]: -3.88% (inactive)

CN(C)CCc1c[nH]c2cccc(OP(=O)(O)O)c12
Potency [1]: inactive
activity (max response) [2]: -5.41% (inactive)
Potency [3]: inactive

CNC(=O)c1ccc(N2C(=S)N(c3ccc(C#N)c(C(F)(F)F)c3)C(=O)C23CCC3)cc1F
Potency [1]: 18.6 µM (active)
Potency [4]: inactive
Potency [5]: inactive
Potency [6]: inactive
Potency [3]: inactive

COC(=O)[C@@]12OC[C@]34[C@H]([C@@H](O)[C@@H]1O)[C@@]1(C)CC(=O)C(O)=C(C)[C@@H]1C[C@H]3OC(=O)[C@H](OC(=O)/C=C(\C)C(C)C)[C@@H]24
Potency [1]: 0.0132 µM (active)
Potency [2]: 6.31 µM (active)

C[C@]12Cc3cn[nH]c3C[C@@H]1CC[C@@H]1[C@@H]2CC[C@@]2(C)[C@H]1CC[C@]2(C)O
Potency [1]: 18.6 µM (active)
activity (max response) [2]: -0.402% (inactive) and -24.7% (inactive)

O=c1[nH]c2ccccc2n1C1CCNCC1
Potency [1]: inactive
activity (max response) [2]: 4.94% (inactive)
Potency [3]: inactive

O=c1[nH]c2ccccc2n1CCCN1CCC(n2c(=O)[nH]c3cc(Cl)ccc32)CC1
Potency [1]: 18.6 µM (active)
Potency [4]: inactive
Potency [7]: inactive
Potency [8]: inactive
Potency [5]: inactive
Potency [9]: inactive
Potency [6]: inactive
activity (max response) [2]: -19.5% (inactive)
Potency [3]: 16.4 µM (active) and inactive
